# From PubChem BioAssay AID623877 (Johns Hopkins Ion Channel Center, 2012)
# In all, about 340,000 compounds went through this assay and about 1,000 (0.29%) were called active.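 Rule for the calls: active = fluorescence-ratio B-score plate-corrected deviation score at least 3 library SD below zero, with starting fluorescence score within 5 deviations; inactive = the rest.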 Shown is part of a subset that was picked to be rich in actives.
# Molecular target: Anoctamin-1 (Mus musculus) (UniProt Q8BHY3)
# Assay: mouse ANO1 channel activation – cell-based, HTS, primary screen (AID 623877);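 for B-score: channel opened by trigger with iodide after compound preincubation; score built on the fluorescence ratio of max minus min over baseline; more negative score means more quench and so TMEM16A activation or potentiation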
# Settings: HEK293 TMEM16A/YFP-H148Q/I152L, iodide quench fluorescence, at 10 µM; stronger effect = lower value
# Chain of Anoctamin-1 (Mus musculus) (Q8BHY3 whole entry, looked up): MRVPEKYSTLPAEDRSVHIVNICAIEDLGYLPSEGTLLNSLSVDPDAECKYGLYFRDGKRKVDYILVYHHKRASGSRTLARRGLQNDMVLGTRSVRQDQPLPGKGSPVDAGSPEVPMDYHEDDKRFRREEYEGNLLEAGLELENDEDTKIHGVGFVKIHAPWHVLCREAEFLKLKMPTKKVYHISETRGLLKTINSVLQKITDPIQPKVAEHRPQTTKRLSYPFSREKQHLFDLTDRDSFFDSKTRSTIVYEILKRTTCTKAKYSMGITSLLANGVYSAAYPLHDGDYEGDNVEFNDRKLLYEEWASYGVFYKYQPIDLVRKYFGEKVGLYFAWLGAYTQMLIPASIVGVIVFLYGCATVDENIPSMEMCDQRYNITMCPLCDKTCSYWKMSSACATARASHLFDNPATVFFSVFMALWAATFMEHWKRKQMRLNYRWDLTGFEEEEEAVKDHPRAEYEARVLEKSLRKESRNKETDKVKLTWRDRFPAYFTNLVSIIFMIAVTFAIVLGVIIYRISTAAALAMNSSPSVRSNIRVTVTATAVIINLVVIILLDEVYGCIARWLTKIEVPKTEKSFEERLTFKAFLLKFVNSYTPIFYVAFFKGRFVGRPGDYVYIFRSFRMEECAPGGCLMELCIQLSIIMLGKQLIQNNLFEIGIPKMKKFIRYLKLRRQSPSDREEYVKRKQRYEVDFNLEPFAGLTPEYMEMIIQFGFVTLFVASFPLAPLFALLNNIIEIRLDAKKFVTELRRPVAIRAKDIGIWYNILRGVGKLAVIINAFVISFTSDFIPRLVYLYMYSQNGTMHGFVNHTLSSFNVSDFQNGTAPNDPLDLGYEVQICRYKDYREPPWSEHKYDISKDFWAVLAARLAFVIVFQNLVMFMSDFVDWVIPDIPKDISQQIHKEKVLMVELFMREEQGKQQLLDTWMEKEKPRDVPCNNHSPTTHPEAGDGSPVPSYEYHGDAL
row,Structure (SMILES),B-score
1,Cc1cc2ccccn2c1C(C[N+](=O)[O-])c1c(F)cccc1Cl (stereo not given),inactive
2,C=Cn1ccnc1P(=S)(c1cc(N(CC)CC)ns1)c1nccn1C=C,inactive
3,CCN(CC)P(=O)(Oc1cccc(C)c1)N(CC)CC,inactive
4,O=C(CSC1c2ccccc2-c2ccccc21)N/N=C/c1ccccc1,inactive
5,Cc1nn(Cc2ccccc2Cl)c(Cl)c1C(=O)OC(C(=O)NC(N)=O)C(C)C (stereo not given),inactive
6,Cc1cc(C)cc(NC(=S)NC2CC3CCCC(C2)N3Cc2cccs2)c1 (stereo not given),inactive
7,CC1C(=O)OC2CCN3CC=C(COC(=O)C(C)(O)C1(C)O)C23 (stereo not given),inactive
8,CC(=O)C1(O)CCC2C3CCC4=C(Cl)C(=O)CCC4(C)C3CCC21C (stereo not given),-5.25 (active)
9,Cc1nc2ccccn2c1P(=S)(N1CCCCC1)N1CCCCC1,-9.49 (active)
10,COc1ccc(C(=O)C2CN(C)CC2C(=O)c2ccc(OC)cc2)cc1 (stereo not given),inactive
